Data reported in PubChem BioAssay (NCATS).
Inconclusive results are not listed. A call without a number means that no potency is given here. Calls of active or inactive are those of the source. Calls follow the shape of the dose curve; as a rule, active = well fitted curve in the direction sought with a large enough effect; inconclusive = small, poorly fitted or top-dose-only effect, or another doubt; inactive = no such curve, though single readings can be large; an effect the other way counts as inactive or inconclusive.

Legend:
[1] = qHTS of pediatric cancer cell lines to identify multiple opportunities for drug repurposing: Primary screen for U-2 OS cells (AID 1347096); also: nearly all actives have a fitted effect of over 50% in size; also: potency is read from the fitted curve at half-maximal effect
In short: (§1)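 Cells (500-1,000/well) rested 5 h, then received compounds for 48 h; metabolically active cells were measured by CellTiter-Glo luminescence. Final concentrations spanned up to 46 µM (MIPE, 11-point) or 0.59 nM-46 µM (NPC, 8-point) in primary screens, 11-point in follow-ups.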

[2] = qHTS of pediatric cancer cell lines to identify multiple opportunities for drug repurposing: Primary screen for Saos-2 cells (AID 1347097); also: nearly all actives have a fitted effect of over 40% in size; also: potency is read from the fitted curve at half-maximal effect
In short: (§2)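 Luminescence from CellTiter-Glo served as readout of metabolically active cells after 48 h compound exposure. Titrations: MIPE 11-point, from 0.78 nM; NPC 8-point, from 0.59 nM (final). Concentration-response curves came straight from the primary screen.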

[3] = qHTS of pediatric cancer cell lines to identify multiple opportunities for drug repurposing: Primary screen for SK-N-SH cells (AID 1347098); also: nearly all actives have a fitted effect of over 65% in size; also: potency is read from the fitted curve at half-maximal effect
In short: as §1

[4] = qHTS of pediatric cancer cell lines to identify multiple opportunities for drug repurposing: Primary screen for NB1643 cells (AID 1347099); also: nearly all actives have a fitted effect of over 50% in size; also: potency is read from the fitted curve at half-maximal effect
In short: as §2

[5] = qHTS of pediatric cancer cell lines to identify multiple opportunities for drug repurposing: Primary screen for BT-12 cells (AID 1347101); also: nearly all actives have a fitted effect of over 25% in size; also: potency is read from the fitted curve at half-maximal effect
In short: as §1

[6] = qHTS of pediatric cancer cell lines to identify multiple opportunities for drug repurposing: Primary screen for Rh18 cells (AID 1347102); also: nearly all actives have a fitted effect of over 65% in size; also: potency is read from the fitted curve at half-maximal effect
In short: as §1

[7] = qHTS of pediatric cancer cell lines to identify multiple opportunities for drug repurposing: Primary screen for OHS-50 cells (AID 1347103); also: nearly all actives have a fitted effect of over 40% in size; also: potency is read from the fitted curve at half-maximal effect
In short: as §1

[8] = qHTS of pediatric cancer cell lines to identify multiple opportunities for drug repurposing: Primary screen for MG 63 (6-TG R) cells (AID 1347105); also: nearly all actives have a fitted effect of over 50% in size; also: potency is read from the fitted curve at half-maximal effect
In short: as §2

[9] = qHTS of pediatric cancer cell lines to identify multiple opportunities for drug repurposing: Primary screen for control Hh wild type fibroblast cells (AID 1347106);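 also: series mostly up to about 46 µM; a drop in luminescence marks cytotoxicity and a rise apparent proliferation; nearly all actives have a fitted effect of over 55% in size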
In short: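 Viability after 48 h compound treatment at 37C, 500-1,000 cells/well, read as ATP luminescence with CellTiter-Glo. Primary screens used 11-point (MIPE, 0.78 nM-46 µM) or 8-point (NPC, 0.59 nM-46 µM) final concentrations; follow-up screens used 11-point dilutions.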

[10] = qHTS of pediatric cancer cell lines to identify multiple opportunities for drug repurposing: Primary screen for Rh30 cells (AID 1347107); also: nearly all actives have a fitted effect of over 75% in size; also: potency is read from the fitted curve at half-maximal effect
In short: as §1

[11] = qHTS of pediatric cancer cell lines to identify multiple opportunities for drug repurposing: Primary screen for RD cells (AID 1347104); also: nearly all actives have a fitted effect of over 55% in size; also: potency is read from the fitted curve at half-maximal effect
In short: as §2

[12] = qHTS of pediatric cancer cell lines to identify multiple opportunities for drug repurposing: Primary screen for Rh41 cells (AID 1347108); also: nearly all actives have a fitted effect of over 70% in size; also: potency is read from the fitted curve at half-maximal effect
In short: as §2

[13] = qHTS of pediatric cancer cell lines to identify multiple opportunities for drug repurposing: Primary screen for LAN-5 cells (AID 1347100)
In short: as §1

[14] = qHTS of pediatric cancer cell lines to identify multiple opportunities for drug repurposing: Confirmatory screen for NB1643 cells (AID 1347109); also: potency is read from the fitted curve at half-maximal effect; nearly all actives have a fitted effect of over 45% in size
In short: as §1

[15] = qHTS of pediatric cancer cell lines to identify multiple opportunities for drug repurposing: Confirmatory screen for A673 cells (AID 1347110);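 also: potency is read from the fitted curve at half-maximal effect; cells exposed to compound for 48 h before the viability read; nearly all actives have a fitted effect of over 65% in size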
In short: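 A673 cells seeded at 500-1,000 cells/well, rested 5 h, then dosed; primary MIPE 11-point (0.78 nM to 46 µM), NPC (0.59 nM to 46 µM); confirmatory 11-point. CellTiter-Glo luminescence after 48 h.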

[16] = qHTS of pediatric cancer cell lines to identify multiple opportunities for drug repurposing: Confirmatory screen for SK-N-MC cells (AID 1347111);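 also: potency is read from the fitted curve at half-maximal effect; cells exposed to compound for 48 h before the readout; nearly all actives have a fitted effect of over 70% in size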
In short: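 Seed 500-1,000 cells/well; rest 5 h at 37 degrees C. Pin-transfer compounds, 11-point titration. Incubate 48 h. Add CellTiter-Glo, 15 min RT, read luminescence.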

[17] = qHTS of pediatric cancer cell lines to identify multiple opportunities for drug repurposing: Confirmatory screen for BT-12 cells (AID 1347112); also: potency is read from the fitted curve at half-maximal effect; nearly all actives have a fitted effect of over 55% in size
In short: as §1

[18] = qHTS of pediatric cancer cell lines to identify multiple opportunities for drug repurposing: Confirmatory screen for DAOY cells (AID 1347114); also: potency is read from the fitted curve at half-maximal effect; nearly all actives have a fitted effect of over 65% in size
In short: (§3)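 Viability measured as metabolically active cells via CellTiter-Glo luminescence following 48 hours of compound exposure, 11-point dilutions in confirmatory testing. 500-1,000 cells/well plated 5 hours before dosing; controls were DMSO and 2.3 µM bortezomib.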

[19] = qHTS of pediatric cancer cell lines to identify multiple opportunities for drug repurposing: Confirmatory screen for NB-EBc1 cells (AID 1347115);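 also: potency is read from the fitted curve at half-maximal effect; cells exposed to compound for 48 h before the viability read; nearly all actives have a fitted effect of over 45% in size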
In short: as §1

[20] = qHTS of pediatric cancer cell lines to identify multiple opportunities for drug repurposing: Confirmatory screen for SJ-GBM2 cells (AID 1347116); also: potency is read from the fitted curve at half-maximal effect; nearly all actives have a fitted effect of over 60% in size
In short: as §3

SMILES	Potency [1]	Potency [2]	Potency [3]	Potency [4]	Potency [5]	Potency [6]	Potency [7]	Potency [8]	Potency [9]	Potency [10]	Potency [11]	Potency [12]	Potency [13]	Potency [14]	Potency [15]	Potency [16]	Potency [17]	Potency [18]	Potency [19]	Potency [20]
Cc1cc(-c2ccccc2)nnc1NCCN1CCOCC1	inactive	inactive	inactive	inactive	inactive	inactive	inactive	inactive	inactive	inactive										
CC(=O)Nc1ccc(OC(=O)c2ccccc2OC(C)=O)cc1	inactive	inactive	inactive	inactive	inactive	inactive	inactive	inactive		inactive	inactive	inactive								
CC(=O)NC(=O)c1ccccc1O	inactive	inactive	inactive		inactive	inactive	inactive	inactive	inactive	inactive	inactive		inactive							
Cc1cc(CC(=O)O)c(C)n1-c1ccc(Cl)cc1	inactive	inactive	inactive	inactive	inactive	inactive	inactive	inactive	inactive	inactive	inactive	inactive								
CN1CCC[C@@H]1CCO[C@](C)(c1ccccc1)c1ccc(Cl)cc1	inactive	21.1 µM (active)	15.4 µM (active)	inactive	27.6 µM (active)		15.5 µM (active)		inactive	inactive	26.6 µM (active)									
OCc1ccccn1	inactive	inactive	inactive	inactive	inactive	inactive	inactive	inactive	inactive	inactive	inactive	inactive								
CCN1/C(=C/C=C/c2sc3ccccc3[n+]2CC)Sc2ccccc21	9.2 µM (active)	0.92 µM (active)	1.89 µM (active)	2.91 µM (active)	0.601 µM (active)	1.03 µM (active)	0.601 µM (active)	1.84 µM (active)		3.26 µM (active)	1.16 µM (active)	1.64 µM (active)		1.31 µM (active)	0.456 µM (active)	0.827 µM (active)	1.17 µM (active)	0.362 µM (active)	2.61 µM (active)	2.04 µM (active)
CCN(CC)CCNC(=O)COc1ccc(OC)cc1	inactive	inactive	inactive	inactive	inactive	inactive	inactive	inactive	inactive	inactive	inactive	inactive								
O=C(NCCc1c[nH]c2ccccc12)c1cccnc1	inactive	inactive	inactive	inactive	inactive	inactive	inactive	inactive	inactive	inactive		inactive								
CCCCCCCC/C=C\CCCCCCCCN	inactive	inactive	inactive	inactive	inactive	inactive	inactive	inactive	inactive	inactive	inactive	inactive								
O=C(O)P(=O)(O)O	inactive	inactive	inactive		inactive	inactive	inactive	inactive		inactive	inactive	inactive	inactive							
O=C(O)c1ccc(S(=O)(=O)N(Cl)Cl)cc1	inactive	inactive	inactive	inactive	inactive		inactive	inactive	inactive	inactive		inactive								
CC1(C)OC[C@@H]2O[C@@]3(C(=O)O)OC(C)(C)O[C@H]3[C@@H]2O1	inactive	inactive	inactive		inactive	inactive	inactive	inactive	inactive	inactive	inactive		inactive							
COC(=O)C(c1ccccc1Cl)N1CCc2sccc2C1 (stereo not drawn)	inactive	inactive	inactive	inactive	inactive	inactive		inactive	inactive	inactive	inactive	inactive								
C#C[C@]1(O)CC[C@H]2[C@@H]3[C@H](C)CC4=C(CCC(=O)C4)[C@H]3CC[C@@]21C	inactive	inactive	inactive	inactive			inactive	inactive	inactive	inactive		inactive	inactive							
O=C(O)Cc1csc(-c2ccc(Cl)cc2)n1	inactive	inactive	inactive		inactive	inactive	inactive	inactive	inactive	inactive	inactive	inactive	inactive							
CC(=O)O[C@H]1C[C@@H]2CC[C@@H]3[C@H](CC[C@@]4(C)[C@H]3C[C@H]([N+]3(C)CCCCC3)[C@@H]4OC(C)=O)[C@@]2(C)C[C@@H]1N1CCCCC1	inactive	inactive	inactive	inactive	inactive	inactive	inactive	inactive	inactive	inactive	inactive									
CN(C)CCOC(=O)C(c1ccccc1)C1(O)CCCC1 (stereo not drawn)	inactive	inactive	inactive		inactive	inactive	inactive	inactive	inactive	inactive	inactive	inactive	inactive							
COc1ccc(CCN(C)CCCN2CCc3cc(OC)c(OC)cc3CC2=O)cc1OC	inactive	inactive	inactive	inactive	inactive	inactive	inactive	inactive	inactive	inactive		inactive								
NS(=O)(=O)c1cc(C(=O)O)cc(N2CCCC2)c1Oc1ccccc1	inactive	inactive	inactive	inactive	inactive	inactive	inactive	inactive		inactive	inactive	inactive								
